Experiment [1] can be described thus: qHTS assay to identify aromatase inhibitors - cell viability counter screen (AID 743084).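 Further: cells stimulated with testosterone during compound exposure; nearly all actives have a fitted effect of over 55% in size.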 Further: potency means the concentration at half of the fitted maximal effect. In general terms: In qHTS, concentration-response curves come from the screen itself.
Experiment [2] addresses Aryl hydrocarbon receptor (Homo sapiens) (UniProt P35869). Put plainly: qHTS assay to identify small molecule that activate the aryl hydrocarbon receptor (AhR) signaling pathway (AID 743085). Further: nearly all actives have a fitted effect of over 15% in size. Further: potency means the concentration at half of the fitted maximal effect.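 On activation: HG2L7.5c1 human HepG2 liver cells with stably integrated DRE-driven firefly reporter; series mostly up to about 70 µM.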 The essentials: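 Stably transfected human liver carcinoma cells (HG2L7.5c1; 20 DRE-firefly luciferase) were incubated 5 h, dosed, and kept 24 h at 37C. Agonism was scored from increased luciferase luminescence.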

Experiment [3] can be described thus: qHTS assay to identify small molecule that activate the aryl hydrocarbon receptor (AhR) signaling pathway - cell viability counter screen (AID 743086). Further: nearly all actives have a fitted effect of over 45% in size. Further: potency means the concentration at half of the fitted maximal effect. An outline of the steps:
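Cytotoxicity counter screen: CellTiter-Fluor signal (30 min, 37 C) in 4000 HepG2 cells/well carrying the DRE-luciferase reporter, following 24 h compound exposure at 37 C.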

Experiment [4] in a line: qHTS assay to identify small molecule antagonists of the peroxisome proliferator-activated receptor gamma (PPARg) signaling pathway - cell viability counter screen (AID 743194). Further: nearly all actives have a fitted effect of over 55% in size. Further: potency means the concentration at half of the fitted maximal effect. The conditions noted are these: Potency: co-treated with 50 nM rosiglitazone unless noted. An outline of the steps: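 Viability was measured as CellTiter-Glo luminescence in GeneBLAzer PPARg UAS-bla HEK293H cells. These cells had been exposed 17 h at 37 C to compounds together with rosiglitazone at 50 nM final, with the beta-lactamase readout taken in the same wells.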

A short description of experiment [5]: qHTS assay for small molecule activators of the heat shock response signaling pathway - cell viability counter screen (AID 743209). Further: nearly all actives have a fitted effect of over 50% in size. Further: potency means the concentration at half of the fitted maximal effect. The essentials:
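Cytotoxicity counter screen run in parallel with the HSE beta-lactamase reporter, using the same wells. HeLa HSE-bla cells received compound for 5 h at 37 C; ATP-based CellTiter-Glo luminescence was measured after 30 min at room temperature.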

The target in experiment [6] is Peroxisome proliferator-activated receptor gamma (Homo sapiens) (UniProt P37231). Put plainly: qHTS assay to identify small molecule agonists of the peroxisome proliferator-activated receptor gamma (PPARg) signaling pathway (AID 743094; active means well fitted activation curve with a large enough effect in the signal ratio in the repeat runs, not every such curve was filed as active; the % refers to the signal ratio; further: potency means the concentration at half of the fitted maximal effect). The essentials: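 Cells from the PPARg UAS-bla HEK293H line are plated and incubated 5 h at 37C. Compounds in DMSO are pinned in and left 17 h at 37C. LiveBLAzer B/G substrate is then added for 1 h at room temperature before fluorescence is measured.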
Peroxisome proliferator-activated receptor gamma (Homo sapiens), sequence (P37231 whole entry, looked up): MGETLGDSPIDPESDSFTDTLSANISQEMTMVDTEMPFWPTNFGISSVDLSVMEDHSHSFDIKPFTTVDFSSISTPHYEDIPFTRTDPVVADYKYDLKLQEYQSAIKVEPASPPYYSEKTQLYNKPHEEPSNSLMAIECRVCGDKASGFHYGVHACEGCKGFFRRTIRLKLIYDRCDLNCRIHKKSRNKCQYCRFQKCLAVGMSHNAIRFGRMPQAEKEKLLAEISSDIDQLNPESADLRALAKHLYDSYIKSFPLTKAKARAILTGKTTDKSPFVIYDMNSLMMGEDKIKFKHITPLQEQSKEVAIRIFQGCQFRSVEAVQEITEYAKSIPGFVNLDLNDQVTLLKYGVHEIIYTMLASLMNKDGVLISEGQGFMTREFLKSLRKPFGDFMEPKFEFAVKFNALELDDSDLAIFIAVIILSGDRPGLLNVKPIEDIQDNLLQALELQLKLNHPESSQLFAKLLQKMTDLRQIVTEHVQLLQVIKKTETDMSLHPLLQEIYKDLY

Experiment [7] can be described thus: qHTS assay for small molecule agonists of the antioxidant response element (ARE) signaling pathway - cell viability counter screen (AID 743203; calls by dose curve; further: nearly all actives have a fitted effect of over 55% in size; further: potency means the concentration at half of the fitted maximal effect). The essentials:
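Cytotoxicity was tested in parallel with the ARE reporter screen. ARE-bla HepG2 cells were exposed to compounds for 16 hrs, and viability was taken from CellTiter-Glo luminescence.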

Experiment [8] is described as follows: qHTS assay for small molecule activators of the heat shock response signaling pathway (AID 743210; active means well fitted activation curve with a large enough effect in the signal ratio in the repeat runs, with a control signal flat, not every such curve was filed as active; the % refers to the signal ratio; further: potency means the concentration at half of the fitted maximal effect;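 on activation: HeLa cells with beta-lactamase reporter driven by heat shock elements; series mostly up to about 63 µM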). The essentials: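 Fluorescence from a cleaved B/G FRET substrate (2.5 h, room temp) reports HSE-driven beta-lactamase in HeLa cells treated 5 h at 37 C with DMSO-dissolved compounds.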
Experiment [9] is described as follows: qHTS assay for small molecule agonists of the antioxidant response element (ARE) signaling pathway (AID 743202; active means well fitted activation curve with a large enough effect in the signal ratio in the repeat runs, not every such curve was filed as active; the % refers to the signal ratio; further: potency means the concentration at half of the fitted maximal effect). An outline of the steps: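 Beta-lactamase reporter activity, read as fluorescence intensity, reflects ARE/Nrf2 pathway induction in HepG2 cells after 16 h compound exposure at 37 C; substrate loading was 2 h at room temperature.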
Experiment [10] deals with Peroxisome proliferator-activated receptor gamma (Homo sapiens) (UniProt P37231). In words: qHTS assay to identify small molecule antagonists of the peroxisome proliferator-activated receptor gamma (PPARg) signaling pathway (AID 743191; calls by dose curve; further: series mostly up to about 63 µM; nearly all actives have a fitted effect of over 30% in size). An outline of the steps: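 Beta-lactamase reporter under UAS control in HEK293H PPARg-bla cells; compound treatment 17 h at 37C. Read-out: fluorescence intensity after 1 h room-temperature incubation with LiveBLAzer B/G FRET substrate.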

“And” between values parts separate entries of the source, which are not always exact repeats. Identical values can stand only once. Records with an inconclusive call do not appear. Some compounds were tested as several samples or in several runs, with calls that do not always agree. The source made the active and inactive calls. Unless noted, the call rests on the fitted dose curve; in most records, active means well fitted curve in the direction sought with a large enough effect in the repeat runs; inconclusive means weak or mixed curves; inactive means no such curve, though single readings can be large; an effect the other way counts as inactive or inconclusive.

Aryl hydrocarbon receptor (Homo sapiens), sequence (P35869 whole entry, looked up): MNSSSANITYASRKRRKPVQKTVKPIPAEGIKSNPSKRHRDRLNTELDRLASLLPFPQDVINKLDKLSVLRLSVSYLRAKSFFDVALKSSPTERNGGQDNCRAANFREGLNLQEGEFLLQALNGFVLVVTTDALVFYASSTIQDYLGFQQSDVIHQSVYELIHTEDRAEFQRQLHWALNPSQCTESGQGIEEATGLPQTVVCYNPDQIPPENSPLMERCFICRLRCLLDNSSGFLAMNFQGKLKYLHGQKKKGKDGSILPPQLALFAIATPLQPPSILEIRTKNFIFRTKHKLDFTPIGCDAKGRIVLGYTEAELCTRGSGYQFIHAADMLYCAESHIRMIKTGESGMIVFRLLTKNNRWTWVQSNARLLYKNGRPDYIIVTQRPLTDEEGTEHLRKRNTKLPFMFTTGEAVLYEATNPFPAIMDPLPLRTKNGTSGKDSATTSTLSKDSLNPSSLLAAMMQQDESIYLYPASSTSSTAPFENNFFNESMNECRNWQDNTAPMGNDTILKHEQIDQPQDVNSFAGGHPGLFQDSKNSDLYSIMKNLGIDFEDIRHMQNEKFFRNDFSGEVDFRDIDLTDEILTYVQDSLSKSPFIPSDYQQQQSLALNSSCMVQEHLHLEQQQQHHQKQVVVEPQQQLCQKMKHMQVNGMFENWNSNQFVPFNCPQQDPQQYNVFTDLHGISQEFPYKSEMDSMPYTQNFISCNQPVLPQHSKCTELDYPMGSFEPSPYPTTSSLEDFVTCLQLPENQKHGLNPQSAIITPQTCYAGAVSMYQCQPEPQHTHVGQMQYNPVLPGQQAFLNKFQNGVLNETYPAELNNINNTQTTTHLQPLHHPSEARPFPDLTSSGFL

As to `C=CC(=O)OCC(COC(=O)C=C)(COC(=O)C=C)COC(=O)C=C`, the Potency in experiment [1] is 2.73 µM (active); in experiment [3], 19.3 µM (active); in experiment [4] it was 6.92 µM (active); in experiment [5] it was 2.45 µM (active). Moreover, the Potency result in [2] was “inactive”.

In the case of `ClC1=C(Cl)[C@]2(Cl)[C@H]3[C@H]([C@H]4C=C[C@H]3C4)[C@@]1(Cl)C2(Cl)Cl`, the Potency entry in experiment [1], in experiment [2], in experiment [3], in [6], in experiment [7] and in experiment [5] was “inactive” in each case. In [8], the Potency entry is “inactive”.

Turning to `CC[C@H]1C[C@@H]2C[C@H]3c4[nH]c5ccc(OC)cc5c4CCN(C2)[C@@H]13`, the Potency result in experiment [1], in experiment [3], in experiment [9], in experiment [7] and in experiment [5] was “inactive” each time. The Potency in [2] was 8.49 µM (active); in experiment [8], 45.9 µM (active).

In the case of `CC(C)Oc1cccc(NC(=O)c2ccccc2C(F)(F)F)c1`, the Potency entry in experiment [1], in [3], in experiment [6], in experiment [7] and in experiment [8] was “inactive” each time. The Potency in experiment [2] is 9.97 µM (active).

With `CCCCCCCCCCCCBr`, the Potency entry in [1], in experiment [2], in experiment [3], in [10], in experiment [4] and in [5] was “inactive” in each case. In [8], the Potency entry is “inactive”.

Turning to `CC1(C)CN=C(NN=C(/C=C/c2ccc(C(F)(F)F)cc2)/C=C/c2ccc(C(F)(F)F)cc2)NC1`, the Potency in [1] is 13.7 µM (active); in [2] it was 1.22 µM (active); in [3], 27.3 µM (active); in experiment [7], 8.63 µM (active); in [5] it was 24.5 µM (active).

Take `CC(=O)C(Cl)(Cl)Cl`: the Potency is 18.7 µM (active) in [1] and 23.5 µM (active) in [3]. Besides, the Potency result in experiment [2], in [6] and in experiment [5] was “inactive” each time.

On to `Nc1ccccc1C(=O)OC/C=C/c1ccccc1`, for which the Potency result in experiment [1], in experiment [3] and in experiment [6] was “inactive” in each case. For the same compound, the results for the Potency in [2], in experiment [7] and in experiment [5] were 61.3 µM (active), 68.7 µM (active) and 34.8 µM (active), respectively.

In the case of `O=[N+]([O-])c1c2ccccc2cc2ccccc12`, the Potency entry in experiment [1], in experiment [3] and in experiment [5] was “inactive” each time. The Potency in experiment [2] is 15.8 µM (active); in experiment [9], 21.4 µM (active).

On to `CC(C)[C@H](C(=O)OC(C#N)c1cccc(Oc2ccccc2)c1)c1ccc(OC(F)F)cc1` (some centres undefined), for which the Potency entry in [1], in experiment [2], in experiment [3], in experiment [10], in experiment [4] and in [9] was “inactive” each time. Besides, the Potency result in experiment [7] and in experiment [5] was “inactive” each time.

Turning to `C[C@@H]1CC[C@@]2(OC1)O[C@H]1[C@@H](O)[C@H]3[C@@H]4CC[C@H]5C[C@@H](O[C@@H]6O[C@H](CO)[C@H](O[C@@H]7O[C@H](CO)[C@@H](O)[C@H](O[C@@H]8OC[C@@H](O)[C@H](O)[C@H]8O)[C@H]7O[C@@H]7O[C@H](CO)[C@@H](O)[C@H](O[C@@H]8O[C@H](CO)[C@@H](O)[C@H](O)[C@H]8O)[C@H]7O)[C@H](O)[C@H]6O)[C@H](O)C[C@]5(C)[C@H]4CC[C@]3(C)[C@H]1[C@@H]2C`, the Potency is 2.9 µM (active) in [1]; 20.5 µM (active) in experiment [3]; 23.2 µM (active) in experiment [4]; 20.5 µM (active) in experiment [7]; 29.2 µM (active) in [5]. Moreover, in experiment [2], the Potency entry is “inactive”.

Turning to `O=c1ssc(Cl)c1Cl`, the Potency is 17.2 µM (active) in experiment [1], 38.9 µM (active) in experiment [4], 24.3 µM (active) in experiment [7] and 49 µM (active) in [5]. The Potency entry in experiment [2] and in experiment [3] was “inactive” each time.

Turning to `CN(C)S(=O)(=O)N(SC(F)(Cl)Cl)c1ccccc1`, the Potency in experiment [1] was 27.3 µM (active); in [3], 61.1 µM (active); in experiment [4], 3.89 µM (active); in [7] it was 8.63 µM (active). Moreover, in [2], the Potency entry was “inactive”.

As for `CCCCCCCCCCCCCCC(Br)C(=O)O` (centres undefined), the Potency entry in experiment [1], in experiment [2] and in experiment [3] was “inactive” throughout. The Potency in experiment [4] is 43.6 µM (active); in [5], 24.5 µM (active).

For `Cc1cc(C)cc(OP(=O)(Oc2cc(C)cc(C)c2)Oc2cc(C)cc(C)c2)c1`, the Potency entry in experiment [1], in experiment [3], in experiment [10], in experiment [4], in experiment [7] and in experiment [5] was “inactive” throughout. Also, the Potency entry in experiment [8] was “inactive”. For the same compound, in [2], the Potency is 9.84 µM (active).

As for `Oc1ccc(C2(c3ccc(O)cc3)CCCCC2)cc1`, the figures for the Potency in experiment [1] and in [4] were 25.9 µM (active) and 41.3 µM (active), respectively. The Potency entry in experiment [2] is “inactive”.

Take `Nc1ccccc1C(=O)Oc1ccc2ccccc2c1`: the Potency result in experiment [1], in [3], in experiment [6], in experiment [4] and in experiment [7] was “inactive” in each case. Besides, the Potency in experiment [9] was 21.7 µM (active).

With `CN(C)c1ccc(N=Nc2ccccc2)cc1`, the Potency in experiment [1] is 54.5 µM (active); in [2], 27.3 µM (active); in [9] it was 8.64 µM (active). The Potency entry in [4] and in experiment [5] was “inactive” in each case.

For the compound `Fc1ccc(Oc2ccnc3cc(Cl)cc(Cl)c23)cc1`, the Potency result in experiment [1], in experiment [3] and in experiment [10] was “inactive” each time. In addition, the figures for the Potency in experiment [6] and in experiment [9] were 43.6 µM (active) and 12.2 µM (active), respectively.

Regarding `c1ccc(Nc2ccc3ccccc3c2)cc1`, the Potency in experiment [1] was 54.2 µM (active); in experiment [5], “inactive and 54.9 µM (active)”. Moreover, the Potency result in [3], in experiment [6], in experiment [4] and in experiment [8] was “inactive” each time.

For `S=C(SSC(=S)N1CCCCC1)N1CCCCC1`, the Potency in experiment [1] is 0.944 µM (active); in experiment [5], 0.106 µM (active). Moreover, the Potency entry in experiment [2], in experiment [4] and in experiment [7] was “inactive” throughout.

For the compound `CNC(C)Cc1ccc2c(c1)OCO2` (centres undefined), the Potency entry in experiment [1], in experiment [3], in experiment [6], in [10], in experiment [4] and in experiment [9] was “inactive” in each case. Also, the Potency entry in experiment [7] is “inactive”.

On to `O=C(CBr)c1ccc(O)cc1`, for which the Potency entry in [1] and in experiment [3] was “inactive” throughout.

As to `CC(C)CC(C)(c1ccc(O)cc1)c1ccc(O)cc1`, the Potency in experiment [1] was 61.3 µM (active); in [4], 61.7 µM (active); in experiment [5] it was 55.1 µM (active). Moreover, in experiment [2], the Potency entry was “inactive”.

For the origin of these results see PubChem BioAssay (Tox21).
